{
  "source": "PubChem BioAssay (NCI)",
  "note": "This is part of a sample that, as a whole, favours compounds with a hit. Of some 83,000 tested, about 20% had one in any assay.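 Compound tested at a single concentration for 48 hours in 96-well plates; a percent growth value below 10 was scored as active.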 Activity calls are given as the source filed them.",
  "data": [
    {"test_system": "NCI-H460 lung", "assay": "NCI-60 one-dose screen, 48 h (100 = growth as untreated, 0 = no growth, -100 = all killed)", "conditions": "10 µM unless noted", "values": [
      {"compound": "CC1=C(C(=O)OC(C)C)C(c2cccc(O)c2)NC(=S)N1", "note": "(stereo not drawn)", "growth": "110% (inactive)"},
      {"compound": "N/N=C(\\N)c1c(N)nc(=S)[nH]c1-c1ccc(Cl)cc1Cl", "growth": "116% (inactive)"},
      {"compound": "COc1ccc2[nH]cc(-c3nnc(N)nc3-c3c[nH]c4ncc(Br)cc34)c2c1", "growth": "80.1% (inactive)"},
      {"compound": "COc1cc(C2CC(c3cc(OC)c(OC)c(OC)c3)=NN2c2ccccc2)ccc1OCc1ccc(C)cc1", "note": "(stereo not drawn)", "growth": "99.3% (inactive)"},
      {"compound": "O=C(N/N=C/c1ccc(-c2ccc(O)cc2)o1)c1[nH]c2ccc(Br)cc2c1-c1ccccc1", "growth": "-11.3% (active)"}
    ]},
    {"test_system": "HOP-92 NSCLC", "assay": "NCI-60 one-dose screen, 48 h (100 = growth as untreated, 0 = no growth, -100 = all killed)", "conditions": "10 µM unless noted", "values": [
      {"compound": "C=C1CCC2C3(C)COC(c4cc(F)cc(F)c4)OC3CCC2(C)C1CC(O)C1=CCOC1=O", "note": "(stereo not drawn)", "growth": "46.2% (inactive)"},
      {"compound": "CC(=O)Nc1ccc(C(=O)NC(=S)Nc2ccc(S(N)(=O)=O)cc2)cc1", "growth": "95.4% (inactive)"},
      {"compound": "COc1cc(C2CC(c3cc(OC)c(OC)c(OC)c3)=Nc3c(N)nc(N)nc3N2)ccc1Oc1nc(NCCO)nc(N2CCOCC2)n1", "note": "(stereo not drawn)", "growth": "103% (inactive)"},
      {"compound": "CC1=C(C(=O)c2ccccc2)C(c2cccc(Cl)c2Cl)n2c(nc3ccccc32)N1", "note": "(stereo not drawn)", "growth": "18% (inactive)"},
      {"compound": "CN1CCc2c(sc3ncnc(N/N=C/c4ccc(Cl)cc4Cl)c23)C1", "growth": "-47.2% (active)"},
      {"compound": "O=C(COc1ccc(NC(=O)Nc2ccc(Cl)c(Cl)c2)cc1)N=Nc1c(O)[nH]c2ccc(Br)cc12", "growth": "-43.5% (active)"},
      {"compound": "Cn1cc(NC(=O)c2cc(NC(=O)c3ccc(C#Cc4ccccc4)cc3)cn2C)cc1C(=O)NCCCN1CCOCC1", "growth": "-11.5% (active)"},
      {"compound": "COCOc1cc2oc(C(=O)N[C@@H](Cc3ccccc3)C(O)C(=O)NCc3ccccc3)c(C)c(=O)c2cc1OCOC", "note": "(stereo partly drawn)", "growth": "14.4% (inactive)"},
      {"compound": "Cc1ccc(C(=O)CSc2nc3ccc(C)cc3c(=O)n2-c2ccc(F)cc2)cc1", "growth": "-0.0399% (active)"},
      {"compound": "CC(C)c1ccc2c(N)c(C(=O)Nc3ccc(C(F)(F)F)cn3)sc2n1", "growth": "65.1% (inactive)"},
      {"compound": "CN(C)CCn1c2ccccc2c2nc3ccc([N+](=O)[O-])cc3nc21", "growth": "28.9% (inactive)"},
      {"compound": "COc1cc2c(c(OC)c1OC)C(=O)CC(c1cccc(NC(=O)c3cc(NC(=O)[C@H](CO)NC(=O)OC(C)(C)C)ccc3Cl)c1)O2", "note": "(stereo partly drawn)", "growth": "39.7% (inactive)"},
      {"compound": "Cc1cccc(NC(=O)[C@]23CCC(C)(C)CC2C2=CCC4[C@@]5(C)C[C@@H](O)[C@H](O)[C@@](C)(CO)C5CC[C@@]4(C)[C@]2(C)CC3)c1", "note": "(stereo partly drawn)", "growth": "-24.8% (active)"},
      {"compound": "CC(=O)Nc1ccc(-n2cnc3ccc(-c4ccc(O)cc4)cc32)cc1", "growth": "66% (inactive)"},
      {"compound": "NC(=S)Nc1cccc(NC(N)=S)c1", "growth": "105% (inactive)"},
      {"compound": "O=C(/C=C/c1ccc(O)c(O)c1)NC1CCOC1O", "note": "(stereo not drawn)", "growth": "91.5% (inactive)"},
      {"compound": "CCN1C(=O)/C(=N\\N=C(/C)c2ccc3c(c2)Nc2ccccc2S3)c2cc(Cl)ccc21", "growth": "29.8% (inactive)"},
      {"compound": "S=C(NCCc1ccccc1)Nc1ccc(OCc2nc3ccccc3[nH]2)cc1", "growth": "100% (inactive)"},
      {"compound": "COc1ccc(-c2nc(SC(C)C)nc(NCCc3c[nH]c4ccccc34)c2C#N)cc1", "growth": "39% (inactive)"},
      {"compound": "S=C(Nc1ccccc1)Nc1ccc(OCc2nc3ccccc3[nH]2)cc1", "growth": "74.8% (inactive)"},
      {"compound": "CC1(C)CC[C@]2(C(=O)Nc3ccc(Br)cc3)CC[C@]3(C)C(=CCC4[C@@]5(C)C[C@@H](O)[C@H](O)[C@@](C)(CO)C5CC[C@]43C)C2C1", "note": "(stereo partly drawn)", "growth": "-53.4% (active)"},
      {"compound": "CC12CC[C@@H]3[C@]4(C)COC(c5c(F)cccc5F)O[C@@H]4CC[C@@]3(C)[C@@H]1CC(C1=CCOC1=O)O2", "note": "(stereo partly drawn)", "growth": "-3.83% (active)"},
      {"compound": "Cc1ccc(Cc2cnc(NC(=O)c3ccc(/C=C4\\SC(=S)N(C)C4=O)cc3)s2)cc1", "growth": "48.4% (inactive)"},
      {"compound": "CC(=O)Nc1ccc(-n2cnc3cc(-c4ccc(O)cc4)ccc32)cc1C(F)(F)F", "growth": "44.8% (inactive)"},
      {"compound": "Cn1cc(NC(=O)c2cc(NC(=O)c3ccc(/C=C/c4ccccc4)cc3)cn2C)cc1C(=O)NCCCN1CCOCC1", "growth": "-18% (active)"},
      {"compound": "CN(C)CCCNC(=O)c1cc(NC(=O)c2cc(NC(=O)c3ccc(/C=C/c4ccccc4)cc3)cn2C)cn1C", "growth": "-1.72% (active)"},
      {"compound": "CC(=O)OC[C@@]1(C)C2CC[C@]3(C)C(CC=C4C5CC(C)(C)CC[C@]5(C(=O)Nc5ccc(Br)cc5)CC[C@]43C)[C@@]2(C)C[C@@H](OC(C)=O)[C@@H]1OC(C)=O", "note": "(stereo partly drawn)", "growth": "54.7% (inactive)"},
      {"compound": "COc1ccc(NC(=O)Cn2c(O)c(N=Nc3ccc(S(N)(=O)=O)cc3)c3ccccc32)cc1", "growth": "79.6% (inactive)"},
      {"compound": "S=C(Nc1ccc(OCc2nc3ccccc3[nH]2)cc1)NC1CCCCC1", "growth": "109% (inactive)"},
      {"compound": "Cc1ccc(NC(=O)[C@]23CCC(C)(C)CC2C2=CCC4[C@@]5(C)C[C@@H](O)[C@H](O)[C@@](C)(CO)C5CC[C@@]4(C)[C@]2(C)CC3)cc1", "note": "(stereo partly drawn)", "growth": "-19.6% (active)"},
      {"compound": "O=S(=O)(Nc1cccc(-n2cnc3cc(-c4ccc(O)cc4)ccc32)c1)C1CC1", "growth": "87.9% (inactive)"},
      {"compound": "Cn1cc(-c2nnc(N)nc2-c2c[nH]c3ccccc23)c2cccnc21", "growth": "87.1% (inactive)"},
      {"compound": "CN(C)c1ccnc(CNCCSC2(c3ccc(C(F)(F)F)cc3)c3ccccc3CCc3ccccc32)c1", "growth": "-17.7% (active)"},
      {"compound": "CC1=C(C(=O)OC(C)C)C(c2cccc(O)c2)NC(=S)N1", "note": "(stereo not drawn)", "growth": "110% (inactive)"},
      {"compound": "N/N=C(\\N)c1c(N)nc(=S)[nH]c1-c1ccc(Cl)cc1Cl", "growth": "76.2% (inactive)"},
      {"compound": "COc1ccc2[nH]cc(-c3nnc(N)nc3-c3c[nH]c4ncc(Br)cc34)c2c1", "growth": "106% (inactive)"},
      {"compound": "COc1cc(C2CC(c3cc(OC)c(OC)c(OC)c3)=NN2c2ccccc2)ccc1OCc1ccc(C)cc1", "note": "(stereo not drawn)", "growth": "111% (inactive)"},
      {"compound": "O=C(N/N=C/c1ccc(-c2ccc(O)cc2)o1)c1[nH]c2ccc(Br)cc2c1-c1ccccc1", "growth": "-40.7% (active)"}
    ]}
  ]
}
